The source of these data is PubChem BioAssay.

Sequence of NADPH oxidase 5 (Homo sapiens) (Q96PH1 whole entry, looked up): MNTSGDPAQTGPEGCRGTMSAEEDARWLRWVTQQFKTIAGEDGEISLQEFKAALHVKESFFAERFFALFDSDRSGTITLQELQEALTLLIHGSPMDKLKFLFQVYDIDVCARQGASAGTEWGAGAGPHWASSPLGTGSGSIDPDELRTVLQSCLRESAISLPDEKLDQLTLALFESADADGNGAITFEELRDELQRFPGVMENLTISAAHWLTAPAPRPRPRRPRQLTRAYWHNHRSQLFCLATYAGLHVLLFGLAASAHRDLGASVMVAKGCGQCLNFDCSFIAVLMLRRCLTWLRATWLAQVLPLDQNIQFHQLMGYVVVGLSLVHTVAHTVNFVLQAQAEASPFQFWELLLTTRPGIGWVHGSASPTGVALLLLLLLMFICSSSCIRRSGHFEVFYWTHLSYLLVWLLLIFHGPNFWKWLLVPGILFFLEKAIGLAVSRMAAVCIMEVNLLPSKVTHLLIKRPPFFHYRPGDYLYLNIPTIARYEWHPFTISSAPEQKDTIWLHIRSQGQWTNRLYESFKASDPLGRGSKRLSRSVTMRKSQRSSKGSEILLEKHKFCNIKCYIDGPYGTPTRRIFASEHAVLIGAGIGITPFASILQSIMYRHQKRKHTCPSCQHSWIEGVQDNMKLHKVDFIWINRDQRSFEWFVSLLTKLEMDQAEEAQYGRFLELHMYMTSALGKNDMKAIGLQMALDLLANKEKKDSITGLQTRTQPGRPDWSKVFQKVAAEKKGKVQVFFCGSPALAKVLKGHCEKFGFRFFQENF

The test concerns the target NADPH oxidase 5 (Homo sapiens) (UniProt Q96PH1). Briefly: compounds shifting NOX5 Amplex Red fluorescence – cell-based, HEK293-NOX5, NOX inhibitor project, primary screen (AID 1161). To be noted: HEK293-NOX5, ionomycin, 45 min, higher = more signal.
`COC(=O)[C@@]1(Cc2ccc(F)cc2)[C@H]2c3cc(C(=O)N(C)C)n(CCF)c3C[C@H]2CN1C(=O)c1ccccc1`: the z-score is -3.46. With `COC(=O)[C@@]1(Cc2ccccc2)[C@H]2c3cc(C(=O)N(C)C)n(Cc4ccc(Cl)c(C(F)(F)F)c4)c3C[C@H]2CN1C(=O)c1ccccc1`, the z-score is -1.92. The result for `COc1ccc(NN2C(C(O)c3ccc(F)cc3)C=CC3C(=O)N(C4CCCCC4)C(=O)C32)cc1` (stereo unspecified) reads -1.23; that for `[N-]=[N+]=NCc1ccccc1C[C@@]1(C(N)=O)N=C(c2ccc(OCCCO)cc2)O[C@@H]1c1ccccc1N=[N+]=[N-]`, -1.89; that for `O=C1O[C@H](c2ccccc2)[C@H](c2ccccc2)N2[C@H]1[C@@H](C(=O)Nc1nc3ccccc3s1)[C@]1(C(=O)Nc3ccccc31)[C@H]2c1ccccc1OCCO`, 1.86. With `CC(C)c1ccc(NN2C(C(O)C(C)c3ccccc3)C=CC3C(=O)N(c4ccccc4)C(=O)C32)cc1` (stereo unspecified), the z-score is -4.03. On to `COCCCNC(=O)[C@]1(Cc2ccccc2N=[N+]=[N-])N=C(c2ccc(OCCCO)cc2)O[C@@H]1c1ccccc1`, for which the z-score amounted to 0.124. The result for `COC(=O)[C@@]1(Cc2ccc(OC)cc2)[C@H]2c3cc(C(=O)N(C)C)n(Cc4c(CO)[nH]cc(C)c4=O)c3C[C@H]2CN1C(=O)c1ccccc1` reads -0.777; that for `COC(=O)C(CC#Cc1ccc2c(c1)[C@]1(C(=O)N2)[C@H](c2ccc(OCCO)cc2)N2[C@H](c3ccccc3)[C@H](c3ccccc3)OC(=O)[C@H]2[C@@H]1C(N)=O)C(=O)OC`, 0.345; that for `O=C1N(Cc2ccccc2)Cc2ccccc2C[C@@]12COC(c1ccc(OCCCO)cc1)=N2`, -1.8. Regarding `COCCCNC(=O)[C@@]1(c2ccc([N+](=O)[O-])cc2)CC(=O)N(C2CCCCC2)[C@@H]1c1ccc(CO)cc1I`, the z-score is 2.07. Consider `CO[C@H]1O[C@H](CO)[C@@H](OC(=O)Nc2ccccc2)[C@@H]2OC(=O)[C@@H](Cc3ccccc3)C/C=C/C[C@H](Cc3ccccc3)C(=O)O[C@@H]12`, for which the z-score was -1.3. For the compound `O=C1O[C@@H](c2ccccc2)[C@@H](c2ccccc2)N2[C@@H](c3ccc(OCCO)cc3)[C@]3(C(=O)Nc4ccc(C#CC5=CCCCC5)cc43)[C@@H](C(=O)Nc3nc4ccccc4s3)[C@H]12`, the z-score was 0.0226. The result for `COCCOC(=O)N1C(=O)[C@@]2(c3cc(C#CC4(O)CCCCCC4)ccc31)[C@H](C(N)=O)[C@H]1C(=O)O[C@H](c3ccccc3)[C@H](c3ccccc3)N1[C@@H]2c1ccc(OCCO)cc1` reads 0.923. As to `COC(=O)C(CC#Cc1ccc2c(c1)[C@]1(C(=O)N2)[C@H](C(N)=O)[C@H]2C(=O)O[C@H](c3ccccc3)[C@H](c3ccccc3)N2[C@@H]1c1ccccc1OCCO)C(=O)OC`, the z-score was 0.904. The result for `Cc1ccc(S[C@]2(C(=O)NCC(C)C)CC(=O)N(C(C)C)[C@@H]2c2ccc(CO)cc2I)cc1` reads 1.9. The result for `CN1C2C=C(c3ccc(CO)cc3)C(C3C(=O)N(C(N)=O)C(=O)C32)C1C1CC1` (stereo unspecified) reads -0.739; that for `[N-]=[N+]=NCc1ccccc1[C@H]1OC(c2ccc(OCCCO)cc2)=N[C@@]1(CCS(=O)(=O)c1ccccc1)C(=O)O`, 2.1; that for `COC(=O)[C@@]1(Cc2ccc(F)cc2)[C@H]2c3cc(C(=O)N4CCCC4)n(Cc4ccc(OC(F)(F)F)cc4)c3C[C@H]2CN1C(=O)c1ccccc1`, -0.51. The result for `C[N+](C)(C)CCCC[C@@H]1NC(=O)[C@H]2C[C@@H](C(=O)O)[C@@H](c3ccc(O)cc3)N2C1=O` reads -0.411; that for `CN1C(=O)C2CC=C(C3=CCO[C@@H]3[C@H]3CCCN3S(=O)(=O)c3ccccc3[N+](=O)[O-])CC2C1=O` (stereo partly specified), 0.32. In the case of `COC(=O)[C@@]1(Cc2ccc(F)cc2)[C@H]2c3cc(C(=O)N4CCCC4)n(Cc4ccc(C(F)(F)F)nc4)c3C[C@H]2CN1C(=O)c1ccccc1`, the z-score is -2.46. The result for `C=C(CCCC)/C(=C/C[C@@H](OC(C)=O)c1cccc(OCCO)c1)c1cc(C(=O)OC)ccc1OC` reads -1.88; that for `O=C/C=C/c1ccc(-c2ccccc2)cc1`, 0.605; that for `O=C1O[C@H](c2ccccc2)[C@H](c2ccccc2)N2[C@H]1[C@@H](C(=O)N1CCCCCCC1)[C@]1(C(=O)Nc3ccc(C#CCCO)cc31)[C@H]2c1ccc(O)cc1`, 1.38.

`C=CCNC(=O)[C@H]1[C@@H]2C(=O)O[C@@H](c3ccccc3)[C@@H](c3ccccc3)N2[C@@H](c2ccc(O)cc2)[C@]12C(=O)Nc1ccc(C#CCC(C(=O)OC)C(=O)OC)cc12`: the z-score came to 1.93.
